From PubChem BioAssay (NCI) come the findings set out here.

Several values for one entry are separate records, joined by “and”; a condition that tells them apart may be missing. Identical values can stand only once. The panel holds about 83,000 compounds, 20% with a hit somewhere; the sample as a whole holds those more often.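 For each line, cells grew in 96-well plates with the test compound present at a single concentration for 48 hours.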 Activity calls are given as the source filed them. Rule for the calls: active = growth percent below 10; inactive = the rest.

This experiment deals with MDA-MB-468 breast. The experiment in a line: NCI-60 one-dose screen, 48 h (100 = growth as untreated, 0 = no growth, -100 = all killed). To be noted: 10 µM unless noted.
Turning to `CCOP(=O)(Cc1ccc(C#N)cc1)OCC`, the growth was 108% (inactive).
Consider `CC1(C)CN1P(=O)(N1CC1(C)C)N1CC1(C)C` (stereo not given), for which the growth is 106% (inactive).
The same measure for `NC(Cc1ccc2c(c1)OCO2)c1ccc2c(c1)OCO2` (stereo not given): 96% (inactive).
For `CNC(=O)Oc1cccc(N(C)C)c1` the value was 92.7% (inactive); for `[Cl][Hg][n]1c(-c2ccco2)nc2ccccc21`, 94.4% (inactive).
The same measure for `CC(=O)Nc1nc2c(s1)CC[C@@]1(C)C2=CC[C@H]2[C@@H]3CC[C@H](O)[C@@]3(C)CC[C@@H]21`: 58.2% (inactive); for `COC(C)(C)CCC[C@H](C)C/C=C/C(C)=C/C(=O)OC(C)C`: 86.7% (inactive).
Consider `CC(=O)O[C@H](C[C@H](C(C)C)N(C)C(=O)[C@@H](NC(=O)[C@H]1CCCCN1C)C(C)C)c1nc(C(=O)NC2CCC(C(=O)O)CC2)cs1` (stereo not given in full), for which the growth is 29.6% (inactive).
For `O=C(C(=O)N1CCCC1)c1cn(CCCCCn2cc(C(=O)C(=O)N3CCCC3)c3ccccc32)c2ccccc12` the value was 91% (inactive); for `COc1cc([N+](=O)[O-])c2nc(C)ccc2c1[N+](=O)[O-]`, -9.11% (active).
With `O=[N+]([O-])c1cccc([As]=[As]c2cccc([N+](=O)[O-])c2)c1` (stereo not given), the growth is -78.5% (active).
The same measure for `CS(=N)(=O)CCC(N)C(=O)O` (stereo not given): 106% (inactive); for `CCCCCCCCCCCCCCCC[N+](C)(C)C`: -77.9% (active) and -17% (active); for `COc1ccc(/C=C\c2cc(OC)c(OC)c(OC)c2)cc1NC(=O)/C=C/c1ccc(OC)c(OC)c1`: 1.52% (active).
The same measure for `COc1cc(/C=C\[N+](=O)[O-])ccc1OCc1ccccc1`: 6.8% (active); for `O=C1NC(=O)C(=Cc2cn(C(=O)c3ccccc3)c3ccccc23)C(=O)N1`: 101% (inactive); for `O=C(CCCCCCC(=O)Nc1ccc(N(CCCl)CCCl)cc1)NO`: -64.2% (active).
Regarding `COC[C@@H]1C[C@@]2(C)[C@@H](CC[C@@H]3[C@@H]2CC[C@@]2(C)[C@H]3CC[C@]2(C)O)CC1=O`, the growth is 99% (inactive).
Regarding `O=C(c1cccc(O)c1O)c1cn(Cc2ccc(F)cc2)c2cccc(O)c12`, the growth was 27% (inactive).
The same measure for `C=CC(=O)NC(O)C(Cl)(Cl)Cl` (stereo not given): 121% (inactive).
The same measure for `COc1cc(C2C3=C(CCCC3=O)N(CCO)c3cc4c(cc32)CCC4)cc(OC)c1OC` (stereo not given): 93.8% (inactive); for `Cc1c2ccncc2c(C)c2c1[nH]c1ccccc12`: -54.9% (active).
For `CC[C@H](C)[C@H](NC(=O)[C@H]1CCCCN1C)C(=O)N(C)[C@H](C[C@@H](OC(C)=O)c1nc(C(=O)N[C@@H](Cc2ccccc2)C[C@H](C)C(=O)OC)cs1)C(C)C` the value was -7.99% (active); for `O=C1NC(=S)NC(=O)C1=Cc1ccccc1`, 117% (inactive); for `COC(=O)C[Se]C(=O)c1ccccc1OC(C)=O`, 34.8% (inactive).
As to `Cc1cc(NC(=O)CCc2ccc(N3C(N)=NC(N)=NC3(C)C)cc2)ccc1S(=O)(=O)F`, the growth is 32.4% (inactive).
For `O=C(N/N=C/c1ccc(N(CCCl)CCCl)cc1)c1cccc2ccccc12`, the growth was 56.2% (inactive).
As to `C[C@]12CC[C@H]3[C@@H](C[C@@H]4SC(Nc5ccccc5)=N[C@@]45CC(O)CC[C@]35C)[C@@H]1CCC2O` (stereo not given in full), the growth is -1% (active).
For `Nc1ccc2c(c1)Cc1cc(Br)ccc1-2` the value was 85.2% (inactive); for `CC(=O)Oc1ccccc1C(=O)NCCC[Se]C#N`, 19% (inactive).
The same measure for `Cc1cc(N=Nc2ccccc2C)ccc1N`: 64.5% (inactive); for `CN[C@]1(c2ccccc2Cl)CCCC[C@H]1NCCCN1CCN(C)CC1`: 85.2% (inactive).
In the case of `S=P(SP(=S)(c1ccccc1)c1ccccc1)(c1ccccc1)c1ccccc1`, the growth was 101% (inactive).
Regarding `CC1(C)C2CCC1(CS(=O)(=O)O)C(=O)C2` (stereo not given), the growth was 123% (inactive).
The same measure for `COc1cccc2c1C(=O)c1c(O)c3c(c(O)c1C2=O)CC(O)(/C(C)=N/NC(=O)CCC(=O)N/N=C(\C)C1(O)Cc2c(O)c4c(c(O)c2C(OC2CC(N)C(O)C(C)O2)C1)C(=O)c1c(OC)cccc1C4=O)CC3OC1CC(N)C(O)C(C)O1` (stereo not given): -35.7% [5 µM] (active); for `O=C(Nc1ccncc1F)c1cn(CC2CC2)c2ccccc12`: 107% (inactive).
For `CC(=O)OC1CC2(O)C(CCC3(C)C(c4ccc(=O)oc4)CCC32O)C2(C)CCC(OC3OC(CO)C(O)C(O)C3O)C=C12` (stereo not given) the value was -34.6% (active); for `CC[C@H](C)[C@H](NC(=O)[C@H]1CCCCN1C)C(=O)N(C)[C@H](CCc1nc(C(=O)N[C@@H](Cc2ccccc2)C[C@H](C)C(=O)O)cs1)C(C)C`, 36.1% (inactive); for `CC[C@H](C)[C@H](NC(=O)N[C@@H](C)c1ccccc1)C(=O)N(C)[C@H](C[C@@H](OC(C)=O)c1nc(C(=O)N[C@@H](Cc2ccccc2)C[C@H](C)C(=O)OC)cs1)C(C)C`, -0.266% (active).
The same measure for `O=[N+]([O-])c1ccc(P(=O)(O)O)cc1`: 102% (inactive).
